Source: PubChem BioAssay (several laboratories)
Sampled rows, rich in hits. Any-hit rate of the full collection: about 1.8%.
CendR NRP1 mod: NRP-1/CendR interaction modulation; FAM-RPARPAR peptide binding to NRP-1, fluorescence polarization; O14786; 360,000 tested, 0.85% active; inhibition, % at 25 µM;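 active means inhibition or corrected inhibition above about 18%, plus a signal ratio from 0.5 to 1.5, limit read from the data, passing the limit was not always enough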
beta cell repl: induces beta-cell replication in MIN6 cells | MIN6 cells proliferation, ATPlite luminescence, 48 h; cells starved in 0.2% serum; 100% = growth in 10% serum | proliferation, % at 10 µM | 330,000 tested, 0.29% active;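 active means compounds whose signal lies at least 3.5 SD above the mean of all wells on their plate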;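 further: 0% = DMSO-treated cells in low-serum medium and 100% = 10% serum control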
APOBEC3A inh: human APOBEC3A DNA deaminase inhibition. recombinant A3A, FAM/TAMRA ssDNA deamination fluorescence. inhibition, % at 20 µM. 330,000 tested, 0.41% active;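 active means at least 40% inhibition at 20 µM here, with at most 30% in a related deaminase screen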;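 further: plate controls were A3A with DMSO for no effect and wells lacking A3A enzyme for full effect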
Target sequence (P31941 whole entry, looked up): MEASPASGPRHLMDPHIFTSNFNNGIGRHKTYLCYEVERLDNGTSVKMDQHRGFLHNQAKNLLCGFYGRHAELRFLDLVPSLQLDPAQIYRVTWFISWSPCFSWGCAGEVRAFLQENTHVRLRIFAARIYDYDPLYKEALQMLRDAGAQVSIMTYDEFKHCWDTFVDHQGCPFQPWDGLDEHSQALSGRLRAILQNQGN
VLA-4 inh: inhibition in a human VLA-4 binding assay; P13612; VLA-4 expressing cells, ligand binding flow cytometry; inhibition, % (about 7 µM as worked out from the volumes in the protocol); 330,000 tested, 0.2% active; in the data active means inhibition above about 50%
A3G deaminase: APOBEC3G (human) deaminase inhibition | recombinant A3G, ssDNA deamination FAM/TAMRA fluorescence | inhibition, % at 20 µM | 330,000 tested, 0.28% active | Q9HC16;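 active means inhibition of at least 40% at 20 µM, with no more than 30% in the related APOBEC3A deaminase screen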;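 further: plate controls were DMSO wells with A3G for no effect and wells lacking A3G enzyme for full effect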
A3G conf: APOBEC3G (human) deaminase inhibition, confirmed. shares compounds with A3G deaminase. recombinant A3G ssDNA deaminase, UDG/FAM-TAMRA fluorescence. inhibition, % at 20 µM. 890 tested, 72% active;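 active means inhibition reaching a set limit in any replicate at 20 µM, the limit being 80% of the first screen's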
UDG ctr A3G: E. coli UDG inhibition in APOBEC3G counter-screen | inhibition, % at 20 µM | UDG counterscreen, FAM/TAMRA oligo fluorescence | shares compounds with A3G deaminase | 710 tested, under 10 active;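 active means compounds giving 40% or more inhibition at 20 µM in any one of the three replicates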;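 further: plate controls were DMSO wells with UDG and oligo for no effect and DMSO wells lacking both for full effect; inhibitors lower the FAM signal released by uracil excision and alkaline cleavage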
Target sequence (P12295 whole entry, looked up): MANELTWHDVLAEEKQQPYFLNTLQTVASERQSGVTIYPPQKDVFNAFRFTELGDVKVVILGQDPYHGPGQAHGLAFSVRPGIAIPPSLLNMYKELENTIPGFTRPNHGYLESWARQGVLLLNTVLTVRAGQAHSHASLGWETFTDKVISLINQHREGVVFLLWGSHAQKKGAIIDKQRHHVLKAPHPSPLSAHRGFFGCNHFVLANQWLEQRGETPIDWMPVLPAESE
* marks the source's active call; other numbers are inactive results; . = no result given.

SMILES	CendR NRP1 mod	beta cell repl	APOBEC3A inh	VLA-4 inh	A3G deaminase	A3G conf	UDG ctr A3G
OC(c1ccc(Cl)cc1)c1ncc(-c2ccc(Oc3ccccc3)cc2)[nH]1 (centres undefined)	-7	.	.	.	.	.	.
CCc1cc(-c2n[nH]c(=S)n2CC)cs1	-4	0	-3	-4	52*	83*	0
N#CC1=C2SCC(O)(c3ccccc3)N2C(=O)CC1c1cccs1 (centres undefined)	-13	.	.	0	.	.	.
N/C(=N\OC(=O)C12CC3CC(CC(C3)C1)C2)c1ccccn1	-1	-2	-2	-2	1	.	.
O=C(Cn1c2[n+](c3ccc(C(F)(F)F)cc31)CCCCC2)c1cccc([N+](=O)[O-])c1	-3	2	-3	-2	-4	.	.
CCOc1ccc2nc(NC(=S)N(C)C)sc2c1	4	-3	-2	-3	47*	55*	-1
Cc1c(N2C(=O)/C(=C\c3ccccc3O)SC2=S)c(=O)n(-c2ccccc2)n1C	5	-6	-2	21	56*	75*	-1
O=C(NC1CCCCCCC1)c1ccccc1O	-2	0	-2	-6	13	.	.
COc1ccc(/C=C/C(=O)NC(=S)NNC(=O)Cc2cccs2)cc1OC	3	0	-8	3	2	.	.
COc1ccc(C(=O)Nc2ccc(Cl)cc2F)cc1S(=O)(=O)N1CCCC1	-1	-3	-3	-5	-7	.	.
Cc1ccc(-c2nnc(Nc3ccc(O)cc3)c3ccccc23)cc1S(=O)(=O)NCCO	4	0	-7	0	0	.	.
CCCCCCC1CC(CSC(=N)N)OC1=O (centres undefined)	-10	-3	-6	16	-9	.	.
Cc1ccc(N=C2NC(=O)CS2)cc1	-6	-3	-3	-1	-5	.	.
O=C(Nc1ccc(NC(=O)C2CC2)cn1)c1ccccc1	-8	-3	2	9	-5	.	.
C=C(C)C(=O)Nc1cccc(C2=NOC3(C2)C[C@@H](C(N)=O)N(C(=O)CCCCC)C3)c1 (some centres undefined)	.	2	22	-3	86*	94*	-3
CCn1c(-c2csc(C(C)C)c2)n[nH]c1=S	-7	0	2	0	51*	0	.
c1cncc(-c2nn3c(Cn4cnc5ccccc54)nnc3s2)c1	4	-3	-1	-3	53*	13	3
COc1ccc(N2C(=O)N(Cc3ccc(C)cc3)c3ccccc3S2(=O)=O)cc1	-2	-6	5	24	47*	-1	.
O=C(CSC(=O)c1ccccc1)Nc1ccccc1F	6	-6	1	1	41*	37*	-3
N#CC1=C2SCN(c3ccccc3)CN2C(=O)CC1c1cccs1 (centres undefined)	-16	-2	7	5	48*	55*	-2
O=C(COc1ccccc1)NCC(=O)N/N=C/c1ccc(Br)cc1	2	-3	-4	10	14	.	.
Cc1ccc(C2(C)NC(=O)N(CC(=O)Nc3nc(-c4ccccn4)cs3)C2=O)cc1 (centres undefined)	-2	-3	2	-4	56*	67*	0
CCN(CC)S(=O)(=O)c1ccc(N2CCCC2)c(NC(=O)CSCc2c(C)noc2C)c1	-1	.	.	.	.	.	.
Cc1cc(-c2n[nH]c(=S)n2CC(C)C)cs1	-5	-2	1	-14	49*	66*	-5
CCOCCCn1c(=O)c2ccccc2n2c(=S)[nH]nc12	6	1	-2	1	42*	62*	1
SMILES	CendR NRP1 mod	beta cell repl	APOBEC3A inh	VLA-4 inh	A3G deaminase	A3G conf	UDG ctr A3G
COc1ccc(N(C)C(=O)Cc2c(C(=O)O)n(C)c3ccccc23)c(OC)c1	6	-1	-3	15	-11	.	.
O=C(c1ccccc1N1CCOCC1)N1CCCC(Nc2ccc(F)cc2)C1 (centres undefined)	-7	2	-2	-10	11	.	.
COc1ccc(OC)c(/C=N/n2c(-c3n[nH]c4c3CCC4)n[nH]c2=S)c1	-4	1	-6	15	42*	83*	-2
CCn1c(CNS(=O)(=O)c2ccc(Br)cc2)n[nH]c1=S	3	2	-3	0	19	.	.
CCN(c1ccccc1)S(=O)(=O)c1ccc(N2CCN(c3ccccc3O)CC2)nc1	8	-4	-2	-2	-5	.	.
O=C(CSc1cn[nH]n1)Nc1cccc(C(=O)O)c1	14	2	-1	2	62*	87*	-7
